Test results: the supplement of paper PMC11577813, “Eurasian spruce bark beetle detects lanierone using a highly expressed specialist odorant receptor, present in several functional sensillum types” (BMC Biology, 2024)
± gives the standard deviation of the averaged measurements.

System: lanierone-responsive B-neuron OSN class (ItypOR36)
Assay: net action potential response of lanierone B-neuron (blank-subtracted) (spikes/s (Hz)); higher = stronger excitation
Settings: 10 µg on filter paper, neuron: B neuron (small spike amplitude)
Method: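 Single sensillum recordings from antennal olfactory sensilla of live adult Ips typographus. Each compound was 10 µg in paraffin oil, delivered as a 0.5 s puff. Net response = spikes in the first 0.5 s of response minus the 0.5 s pre-stimulus count, doubled to give Hz, with blank response subtracted. Values are for the small-spike lanierone-responsive B-neuron (putatively expressing ItypOR36), recorded in sensilla co-housing the A-neuron class; N = 1-4, averaged.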

[1] = co-localized A-neuron class: (4S)-cis-verbenol
[2] = co-localized A-neuron class: (5S,7S)-trans-conophthorin
[3] = co-localized A-neuron class: (+)-isopinocamphone
[4] = co-localized A-neuron class: (+)-trans-4-thujanol
[5] = co-localized A-neuron class: ipsdienol
[6] = co-localized A-neuron class: myrcene
[7] = co-localized A-neuron class: p-cymene

Row | Compound | net action potential response [1] | net action potential response [2] | net action potential response [3] | net action potential response [4] | net action potential response [5] | net action potential response [6] | net action potential response [7]
1 | C=C1CCC2(C(C)C)CC12 (racemic) [(±)-Sabinene] | 0.667 ± 6.4 | -1.33 ± 1.1 | -1.33 ± 2.3 | 0.5 ± 1.9 | 1.33 ± 9.2 | -4 | -4 ± 5.3
2 | CC1=CCC2CC1C2(C)C (stereo not drawn) [(+)-α-Pinene] | 0 ± 12 | -0.5 ± 4.7 | 0.667 ± 5.8 | 2 ± 2.8 | -4 ± 4 | -4 | 1.33 ± 7
3 | C=CC(=C)C[C@@H](O)CC(C)C (racemic) [(±)-Ipsenol] | -1.33 ± 5 | 0 ± 5.3 | 0 ± 3.5 | 0.5 ± 1.9 | -5.33 ± 2.3 | -4 | -8 ± 5.7
4 | CC1=CC(C)(C)C=C(O)C1=O [Lanierone] | 135 ± 24 | 141 ± 31 | 160 ± 24 | 155 ± 24 | 121 ± 13 | 144 | 151 ± 12
5 | CCc1ccc(O)c(OC)c1 [4-Ethylguaiacol] | 1.33 ± 3.1 | 0.667 ± 2.3 | 5.33 ± 1.1 | 4 ± 5.4 | -2 ± 5.3 | -8 | 0.667 ± 3.1
6 | CC(C)CCO [3-Methyl-1-butanol] | 3.33 ± 2.3 | 0.667 ± 6.1 | 1.33 ± 11 | -4 ± 2.3 | -4.67 ± 6.4 | -6 | -0.667 ± 2.3
